Assay outcomes as filed in PubChem BioAssay.
CtBP-E1A inh = qHTS Assay for Inhibitors of the CtBP/E1A Interaction. CtBP / adenovirus E1A interaction (AlphaScreen). AlphaScreen GST-E1A/His-CtBP binding, 1536-well; stronger effect = lower value. activity change, % (concentration not given with the values). actives 0.49% (n = 340,000); in the data active means activity change below about -65%; inconclusive means mostly about -30% to -63%
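Steps: dispense buffer (Tris pH 8.0, NaCl 300 mM, TCEP 1 mM, BSA, Tween 20); add 5X protein mix (GST-E1A, His-CtBP, 125 nM each); pin 23 nL compound; 2 h at 37 °C, dark; add 5X beads (50 ug/mL); 1 h; read.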
HP1b binding inh = HTS for Inhibitors of HP1-beta Chromodomain Interactions with Methylated Histone Tails. Chromobox protein homolog 1 (Homo sapiens), P83916. AlphaScreen HP1-beta / biotin-H3K9me3 peptide binding. Potency, µM (series often up to 114 µM), hits mostly inhibitors. actives 0.56% (n = 390,000); further: nearly all actives have a fitted effect of over 70% in size
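AlphaScreen: HP1-beta (50 nM) preformed 30 min with biotin-H3(1-18)K9me3 peptide (50 nM) in PBS pH 7.4, 0.01% Tween-20. Compound added for 30 min at RT, then streptavidin donor/nickel chelate acceptor beads (10 ug/mL) for 30 min.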
JMJD2A Tudor = qHTS Assay for Inhibitors of JMJD2A-Tudor Domain; actives 4.4% (n = 390,000); Potency, µM (series often up to 114 µM), most hits filed as inhibitors; AlphaScreen JMJD2A-Tudor / H3K4me3 peptide binding; further: nearly all actives have a fitted effect of over 50% in size
TDP1 inh = qHTS Assay for Inhibitors of Tyrosyl-DNA Phosphodiesterase (TDP1) | Tyrosyl-DNA phosphodiesterase 1 (Homo sapiens), Q9NUW8 | recombinant TDP1, AlphaScreen DNA substrate cleavage | Potency, µM (top dose mostly 130 µM), most hits filed as inhibitors | actives 0.28% (n = 350,000) | AID 485290, 2010; further: nearly all actives have a fitted effect of over 40% in size
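E. coli-derived human Tdp1, 1 nM final. Cpd preinc 15 min RT; substrate 15 nM final, 5 min RT; AS bead mix 10 ug/ml final, 10 min RT. Signal loss = tyrosine-FITC cleavage. No-enzyme wells = max signal.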
Six1-Eya2 inh = qHTS Assay for Inhibitors of the Six1/Eya2 Interaction. AID 651725, 2012. activity change, % (no concentration beside the values). AlphaScreen GST-Six1/His-Eya2 binding, biochemical; stronger effect = lower value. actives 0.56% (n = 360,000). Homeobox protein SIX1 (Homo sapiens) + Protein phosphatase EYA2 (Homo sapiens), …; in the data active means activity change below about -65%; inconclusive means mostly about -30% to -63%
Target sequence (O00167 whole entry, looked up): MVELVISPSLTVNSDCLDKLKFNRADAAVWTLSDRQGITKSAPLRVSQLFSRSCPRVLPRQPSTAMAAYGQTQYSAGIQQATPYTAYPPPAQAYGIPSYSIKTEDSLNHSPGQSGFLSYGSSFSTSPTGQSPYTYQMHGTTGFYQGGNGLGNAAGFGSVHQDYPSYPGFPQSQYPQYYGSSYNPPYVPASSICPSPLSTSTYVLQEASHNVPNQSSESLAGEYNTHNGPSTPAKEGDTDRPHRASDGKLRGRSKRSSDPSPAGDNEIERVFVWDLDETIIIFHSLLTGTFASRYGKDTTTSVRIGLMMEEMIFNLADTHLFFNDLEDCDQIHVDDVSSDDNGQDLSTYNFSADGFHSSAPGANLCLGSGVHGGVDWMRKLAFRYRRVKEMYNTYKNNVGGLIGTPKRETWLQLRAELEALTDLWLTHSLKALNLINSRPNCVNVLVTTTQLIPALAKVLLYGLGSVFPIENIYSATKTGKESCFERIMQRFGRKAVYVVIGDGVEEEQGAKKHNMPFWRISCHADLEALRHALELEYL
Target sequence (Q15475 whole entry, looked up): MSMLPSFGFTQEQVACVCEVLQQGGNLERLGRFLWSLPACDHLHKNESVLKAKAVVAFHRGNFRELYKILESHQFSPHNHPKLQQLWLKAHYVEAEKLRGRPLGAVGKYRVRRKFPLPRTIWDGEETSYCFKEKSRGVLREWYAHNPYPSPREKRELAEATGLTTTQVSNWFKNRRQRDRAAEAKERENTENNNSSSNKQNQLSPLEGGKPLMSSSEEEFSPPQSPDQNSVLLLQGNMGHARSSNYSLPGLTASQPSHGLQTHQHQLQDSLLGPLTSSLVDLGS
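Homogeneous AlphaScreen proximity assay pairing GST-Six1 with His-tagged Eya2 (added as 5X mix: 250 nM and 500 nM) in 50 mM Tris pH 8.0, 300 mM NaCl, 1 mM TCEP. Glutathione donor and nickel acceptor beads; 1 h, 37 °C, dark.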
BAZ2B block = qHTS Assay for Inhibitors of BAZ2B | Bromodomain adjacent to zinc finger domain protein 2B (Homo sapiens), Q9UIF8 | AlphaScreen BAZ2B-H3K14Ac peptide displacement | Potency, µM (titrated, usually from 114 µM), usual class: inhibitors | actives 4.4% (n = 360,000); further: nearly all actives have a fitted effect of over 60% in size
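Complex of BAZ2B and biotin-H3K14Ac (50 nM apiece) forms over 30 min at RT, then faces library compounds up to 110 uM for another 30 min; AlphaScreen beads added, 20 min dark incubation, luminescence read.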
Numbers stand for hits; n = inactive; u = inconclusive; x = no result given; [ ] = another dose, or the depositor's remark. Hits are enriched below; roughly 5.3% of the tested compounds scored in any of these assays. Unless noted, the call rests on the fitted dose curve; in most records, active means well fitted inhibition curve with a large enough effect; inconclusive means small, poorly fitted or top-dose-only effect; inactive means no such curve, though single readings can be large or run the other way.

SMILES	CtBP-E1A inh	HP1b binding inh	JMJD2A Tudor	TDP1 inh	Six1-Eya2 inh	BAZ2B block
COc1ccc(/C=N/NC(=O)c2[nH]c3ccc(Br)cc3c2-c2ccccc2)c(C(=O)O)c1OC	u	n	u	n	u	50.1µM
COc1ccc(CCN(C)Cc2c(O)ccc3ccccc23)cc1OC	n	n	50.1µM	x	n	n
COc1ccc(C(=O)COC(=O)c2ccccn2)c(OC)c1	n	n	n	n	n	x
O=C(CCl)N1N=C(c2ccco2)CC1c1ccco1 (stereo not drawn)	n	50µM	45µM	n	u	45µM
CC(NC(=O)c1ccc(OC2CCN(Cc3ccccn3)CC2)cc1)c1nccs1 (stereo not drawn)	n	n	n	n	n	u
COc1ccc(S(=O)(=O)N2CCC(C(=O)NCc3cccnc3)CC2)cc1OC	n	n	n	4.5µM	n	n
Cc1cccc(-c2sc(Nc3ccccc3)n[n+]2-c2ccccc2)c1	n	n	79.4µM	n	n	50.1µM
Cc1nnc(NC(=O)CSCc2cc(=O)c3ccc(C)c(C)c3[nH]2)s1	x	n	n	n	x	n
COc1ccccc1-n1cnnc1SCC(=O)Nc1ncc(Cl)cc1Cl	n	n	50.1µM	n	n	n
CS(=O)(=O)N1CCN(c2ccccc2NC(=S)NC(=O)c2cccs2)CC1	x	n	n[11.4 µM]	n	n	u
CC(C)(C)CC(=O)Nc1nn[nH]n1	n	n	56µM	n	n	79µM
Cc1ccc2onc(CC(=O)N3CCN(c4ccccc4)CC3)c2c1	x	n	n	n	x	n
O=[N+]([O-])c1ccccc1Nc1cccc(F)c1	u	u	44.7µM	x	u	x
COc1ccc(-c2cnc(C)o2)cc1S(=O)(=O)Nc1ccc(F)cc1F	x	n	n	n	x	u
COc1cc(C(CCN2CCOCC2)c2c(OC)cc(OC)c3ccc(=O)oc23)cc(OC)c1OC (stereo not drawn)	x	x	x	n	x	x
Cc1sc2ncnc(N3CCN(Cc4ccccc4)CC3)c2c1-c1ccccc1	n	u	u	n	n	32µM
Cc1cc(NC(=O)CSc2cn(CCNC(=O)c3ccccc3)c3ccccc23)no1	n	8.9µM	22µM	n	u	n
c1ccc(-c2ccc(-c3cnc4n3CCCCC4)cc2)cc1	n	n	56µM	n	n	50µM
CC(C)C[C@@H](CN(C)N=O)N(C[C@H](Cc1ccccc1)N(CCc1ccccc1)N=O)N=O	n	n	n	n	n	n
CC1CN(S(=O)(=O)c2ccc(C(=O)Nc3nnc(-c4ccccn4)o3)cc2)CC(C)O1 (stereo not drawn)	n	n	89µM	n	n	x
CCOc1ccc(CN2CCN(S(=O)(=O)c3ccc(NC(C)=O)cc3)CC2)cc1	n	35.5µM	7.94µM	n	n	25.1µM
CCOC(=O)C1=C(C)Nc2ccc(C)cc2S1	n	u	n	n	n	50µM
O=S(=O)(O)c1ccc2c(c1)-c1nc-2nc2[nH]c(nc3nc(nc4[nH]c(n1)c1ccc(S(=O)(=O)O)cc41)-c1ccc(S(=O)(=O)O)cc1-3)c1ccc(S(=O)(=O)O)cc21	x	x	x	0.1µM	x	x
O=C(CNC(=O)c1ccc(-c2ccccc2)cc1)OC(C(=O)Nc1cc(C(F)(F)F)ccc1Cl)c1ccccc1 (stereo not drawn)	x	x	n	n	x	x
Cc1ccc(-c2nc(CNC(=O)NC3CCCCC3)c(C)o2)cc1	x	n	n	n	x	n
SMILES	CtBP-E1A inh	HP1b binding inh	JMJD2A Tudor	TDP1 inh	Six1-Eya2 inh	BAZ2B block
CC(C)NC(=O)c1nn(C)c2c1CS(=O)(=O)c1ccccc1-2	x	n	n	n	x	n
CCN(CC)CCOCCOC(=O)C(CC)(CC)c1ccccc1 (tested in a mixture with another compound)	x	x	x	n	x	x
COc1ccc(-c2csc(CCN3N=C(C)CC3=O)n2)cc1	n	n	u	n	n	40µM
CCOC(=O)c1c(C)[nH]c(C)c1C(=O)COc1ncnc2ccccc12	n	n	16µM	n	n	x
Cc1ccccc1Cn1c(=O)n(CCCC(=O)NCc2ccco2)c(=O)c2sccc21	n	n	n	n	n	n
CCOC(=O)CCCCC(=O)c1[nH]c(=O)[nH]c1CSCCO	n	n	79µM	n	n	13µM
Cc1cc(C)c(S(=O)(=O)NCC(c2ccc(N(C)C)cc2)N2CCc3ccccc32)c(C)c1 (stereo not drawn)	x	u	13µM	n	x	3.2µM
CCOC(=O)c1ccc(S(=O)(=O)N2CCN(CCC#N)CC2)cc1	n	n	n	n	n	n
Cc1cc(C(F)F)n2nc(C(=O)Nc3c(C)cccc3C)nc2n1	x	n	n	n	x	n
O=C(O)c1ccccc1Nc1ccc([N+](=O)[O-])cc1C(=O)O	n	n	31.6µM	x	n	u
CCNCC(=O)Nc1ccc(N2CCOCC2)cc1	n	n	n	n	n	u
CCCC(=O)C1C(=O)CC(C)(C)C(c2cc(C)no2)C1=O (stereo not drawn)	n	n	50µM	n	n	n
O=C(c1ccc(Br)s1)N(Cc1cccnc1)c1nc2ccc(F)cc2s1	x	n	n	n	x	n
COc1cc(/C=C2\SC(=O)N(c3cccc(Cl)c3)C2=O)cc([N+](=O)[O-])c1O	n	u	4µM	n	u	8.9µM
CCc1ccc(C(c2c(C)nn(-c3ccccc3)c2N)c2c(C)nn(-c3ccccc3)c2N)cc1	n	n	56.2µM	n	n	u
CN(Cc1nccs1)C(=O)c1ccc(OC2CCN(Cc3ccccn3)CC2)cc1	n	n	n	n	n	n
Cc1ccc(SCc2cn3c(C)csc3n2)cc1	n	n	n	n	n	56µM
CC(C)Oc1cccc(C(=O)NC(=S)Nc2ccc(N3CCN(C)CC3)cc2)c1	x	u	50µM	n	n	40µM
CCc1ccc2c(c1)C(NC(C)=O)C(=O)N2CCN1CCOCC1 (stereo not drawn)	n	n	10µM	x	n	13µM
CC(C)N1CCc2c(sc(NC(=O)c3ccc(S(=O)(=O)N4CCCCC4C)cc3)c2C(N)=O)C1 (stereo not drawn)	n	n	n	n	n	50µM
O=C(NCc1ccccc1Cl)c1ccc(NC(=O)N2CCSc3ccccc32)cc1	x	n	n	n	x	n
CC(=O)N1CCCc2cc(S(=O)(=O)N3CCC(C(=O)N(Cc4ccccc4)C(C)C)CC3)ccc21	x	n	n	n	x	n
COc1ccc(Nc2c3c(nc4ccc(NC(=O)/C=C/c5cccc(OC)c5OC)cc24)CCCC3)cc1OC	x	u	14.1µM	n	x	10µM
